Test results: PubChem BioAssay AID1321 (The Scripps Research Institute Molecular Screening Center, 2008)
Out of some 220,000 compounds screened, about 2,600 (1.2%) were called active.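 How the source made its calls: active means activation above the mean of all tested compounds plus 3 SD, set per screening run (cut at about 8.8% in these data); inactive means the rest.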 Many of the other results were omitted from the sample, so actives are more common in it than they were.

biological target: Wee1-like protein kinase (Homo sapiens) (UniProt P30291); experiment: Wee1 degradation inhibitors, primary screen, cell-based, HeLa, Wee1K328M-luciferase, luminescence (AID 1321); conditions: HeLa Luc-Wee1K328M stability, at 5 µM, active compounds read high, 100% = proteasome inhibitor MG132 effect;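 further: cells exposed to compound for 20 h before luminescence read; 0% = DMSO alone and 100% = MG132 at 30 µM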

Row | Structure (SMILES) | reporter increase
1 | O=c1cc(CSc2ccc(Cl)cc2)nc(N2CCOCC2)[nH]1 | 4.27% (inactive)
2 | COc1ccccc1P(=O)(c1ccccc1)c1ccccc1NC(C)=O (stereo unspecified) | 0.01% (inactive)
3 | Cc1nnsc1C(=O)NCc1c(F)cccc1Cl | -2.45% (inactive)
4 | COc1ccc(CNC(=O)CCC(=O)Nc2nnc(C(C)C)s2)cc1 | 0.8% (inactive)
5 | CC(CN1CCOCC1)c1ccccc1 (stereo unspecified) | 11.8% (active)
6 | COC(=O)c1sccc1NN1C(=O)c2ccccc2C1=O | -2.49% (inactive)
7 | COc1ccc(/C=N/Nc2nc3ccccc3o2)cc1OC | 4.92% (inactive)
8 | CCc1ccc2oc(-c3ccc(N)cc3)nc2c1 | 18.6% (active)
9 | Nc1ccccc1SC(C[N+](=O)[O-])c1ccccc1 (stereo unspecified) | -0.08% (inactive)
10 | Cc1cc(C)c(C)c(S(=O)(=O)N[C@@H](C)C(=O)OC(C)C(=O)NC(N)=O)c1C (stereo partly specified) | -2.95% (inactive)
11 | CCC1CCc2c(sc(NC(C)=O)c2C#N)C1 (stereo unspecified) | 1.63% (inactive)
12 | CC(=O)Nc1cccc([N+](=O)[O-])c1 | 1.71% (inactive)
13 | O=C(Nc1ccc(F)cc1)c1cc2c(s1)CCCC2 | 16.5% (active)
14 | Cc1ccc(S(=O)(=O)/N=C(/Nc2ccc3[nH]c(=O)[nH]c3c2)c2ccccc2)cc1 | -1.22% (inactive)
15 | Cc1ccc(-c2noc(CN3CCN(Cc4ccccc4)CC3)n2)cc1 | 0.1% (inactive)
16 | Cc1cccc2c(=O)n3c(nc12)CCCCC3 | -0.11% (inactive)
17 | CC(C)N(Cc1nc(-c2ccc3c(c2)OCO3)no1)CC1CCC(=O)N1 (stereo unspecified) | 2.1% (inactive)
18 | Nc1nc(Nc2ccccc2)nc(NCCO)c1[N+](=O)[O-] | -3.26% (inactive)
19 | Cc1ccc(NC(=S)NC(=O)c2ccc(-c3ccccc3)cc2)c(C)c1 | 1.11% (inactive)
20 | C/C(=N\Nc1cccc(C(=O)O)c1)c1ccc2c(c1)Nc1ccccc1S2 | 2.58% (inactive)
21 | COC(=O)c1ccc(S(=O)(=O)N(CCO)Cc2ccccc2)n1C | 0.33% (inactive)
22 | COC(=O)c1cccc([N+](=O)[O-])c1CS(=O)(=O)c1ccc(C)cc1 | 1.24% (inactive)
23 | O=C(/C=C/c1ccccc1Cl)Nc1ccc(S(=O)(=O)Nc2ncccn2)cc1 | -1.98% (inactive)
24 | O=C(NNS(=O)(=O)Cc1ccccc1)c1ccc([N+](=O)[O-])cc1 | -1.88% (inactive)

Row | Structure (SMILES) | reporter increase
25 | COc1cccc2sc(NNC(=O)c3nc4ccccc4s3)nc12 | 1.43% (inactive)
26 | Cn1c2ccccc2c2cc(/C=C(\NC(=O)c3ccccc3)C(=O)NCC(=O)O)ccc21 | -0.33% (inactive)
27 | COc1ccc(O)c(C(=O)c2cnc3c(c2)c(-c2ccc(F)cc2)c(C#N)c(=O)n3C)c1 | 9.71% (active)
28 | O=C(Cc1ccc(F)cc1)NC1CCCC1 | -1.42% (inactive)
29 | COc1ccccc1N1CCN(C(=O)c2cn(-c3ccccc3)nc2-c2cccnc2)CC1 | -0.84% (inactive)
30 | CS(=O)(=O)c1ccc2nnn(OCC(=O)Nc3cccc(C#N)c3)c2c1 | 0.86% (inactive)
31 | Nc1scc[n+]1Cc1cccc2cccnc12 | 4.15% (inactive)
32 | Cc1ccc2[nH]c(=O)c(CN3CCCCC3)c(-c3ccccc3)c2c1 | 11.8% (active)
33 | O=C(O)c1ccc(/C=N/NC(=O)c2ccc(Br)cc2)cc1 | 0.91% (inactive)
34 | CC(C)=C1SC(N2CCN(c3ccc(C)c(Cl)c3)CC2)=NC1=O | -2.39% (inactive)
35 | NC(=O)NC(=O)CSc1nc2cc([N+](=O)[O-])ccc2n1-c1cccc(C(F)(F)F)c1 | 0.4% (inactive)
36 | Cc1ccc(N2CCN(S(=O)(=O)N(C)C)CC2)cc1Cl | 13.4% (active)
37 | CCOc1ccc(/C=N/Nc2nncc(-c3ccccc3)n2)cc1OC | 16.9% (active)
38 | O=C1N=C(N2CCc3ccccc3C2)S/C1=C\c1ccc(O)cc1 | -2.98% (inactive)
39 | Cc1ccc(NC(=S)N/N=C2/CCCc3c(C)cc(C)cc32)cc1 | -2.2% (inactive)
40 | COc1cc(C(F)(F)F)c(C(=O)N(C)c2ccc(Cl)cc2)cn1 | -1.97% (inactive)
41 | Cn1c(=O)c2c(nc(N3CCCCCC3)n2CC(=O)c2ccc(Br)cc2)n(C)c1=O | -1.77% (inactive)
42 | O=C(Cc1ccccc1)Nc1cccc(C(=O)N/N=C/c2ccco2)c1 | -1.22% (inactive)
43 | COc1ccccc1N1CCN(CCCCOc2ccc(F)cc2)CC1 | 1.24% (inactive)
44 | CCN(CCCNC(=O)CCn1c(=O)[nH]c2ccsc2c1=O)c1ccccc1 | 4.65% (inactive)
45 | O=C(CC1CCCCC1)NCc1ccc(F)cc1 | 8.97% (active)
46 | Cc1nnc(SCC(=O)N2c3ccccc3C(C)(c3ccc(Cl)cc3)CC2(C)C)s1 (stereo unspecified) | 11.3% (active)
47 | CN(C)S(=O)(=O)c1cc(NC(=O)CN2C(=O)NC3(CCCc4ccccc43)C2=O)ccc1Cl (stereo unspecified) | -2.38% (inactive)
48 | CCOC(=O)c1cc(Sc2ccccc2N)cc(C(=O)OCC)n1 | -2.91% (inactive)

Row | Structure (SMILES) | reporter increase
49 | O=C(O)[C@@H]1CCCN1c1ncnc2sc3c(c12)CCC3 | 3.81% (inactive)
50 | S=C(NNC(=S)NC1CC2C=CC1C2)NC1CC2C=CC1C2 (stereo unspecified) | -1.36% (inactive)
51 | COc1ccc(NS(=O)(=O)c2ccc(Oc3c(C#N)cccc3C#N)cc2)cc1 | -2.73% (inactive)
52 | CC(=O)NCC(O)c1ccc([N+](=O)[O-])cc1 (stereo unspecified) | -2.38% (inactive)
53 | C=CCn1c(=S)sc2c(=O)[nH]c(C)nc21 | 9.98% (active)
54 | Cc1ccc(-c2nc3ccccc3[nH]c2=O)cc1 | 9.13% (active)
55 | COC(=O)CC1=NN(c2ccccc2)C(=O)C1 | -1.29% (inactive)
56 | Cc1ccc(C(=O)Nc2cccc3ncccc23)cc1[N+](=O)[O-] | 54.1% (active)
57 | CCOc1ccc2nc(Nc3nc4ccc(NC(C)=O)cc4s3)sc2c1 | 1.97% (inactive)
58 | CC(C)c1ccc(NC(=S)NC2CC3C=CC2C3)cc1 (stereo unspecified) | 18.5% (active)
59 | O=C(NCCN1CCOCC1)c1c(F)c(F)c(F)c(F)c1F | -1.64% (inactive)
60 | CN(C(=O)COC(=O)c1cc(-c2ccco2)nc2ccccc12)C1CCS(=O)(=O)C1 (stereo unspecified) | -1.15% (inactive)
61 | Cn1ccc(NC(=O)Nc2ccc(Cl)cc2)n1 | 2.1% (inactive)
62 | O=C(NCc1csc(-c2cccs2)n1)C1CC1 | -1.28% (inactive)
63 | COCC1CCCN(Cc2nc(-c3ccc4c(c3)OCO4)no2)C1 (stereo unspecified) | 9.73% (active)
64 | CC(=O)Nc1ccc(NC(=S)NC(=O)/C=C/c2ccccc2)cc1 | -3.02% (inactive)
65 | Cc1cc(C)c2nc(NC(=O)c3ccc4c(c3)OCO4)sc2c1 | -0.87% (inactive)
66 | c1ccc(-n2cccc2)c(N2CCCCC2)c1 | 3.42% (inactive)
67 | CC(=O)Nc1ccc(-c2csc(NC(=O)Nc3ccccc3)n2)cc1 | 16.9% (active)
68 | Cc1ccc(NC(=O)CC(=O)Nc2ccc(C)cc2)cc1 | 1.54% (inactive)
69 | Nc1nnc(SCn2nnc3ccccc3c2=O)s1 | -0.04% (inactive)
70 | CC(C)(C)c1ccc(C(=O)NCc2nnc(SCC(=O)N3CCCc4ccccc43)n2-c2ccccc2)cc1 | 9.34% (active)
71 | CCOC(=O)c1ccc(NC(=O)Cn2cnc3cc(C)c(C)cc32)cc1 | -1.24% (inactive)
72 | CCOC(=O)Cc1cc(=O)[nH]c(/N=C(\N)Nc2ccc(OC)cc2)n1 | 0.86% (inactive)

Row | Structure (SMILES) | reporter increase
73 | CCOC(=O)c1ccc(NC(=O)C2CC(=O)Nc3nc4ccccc4n32)cc1 (stereo unspecified) | -0.26% (inactive)
74 | CSc1nnc(-c2ccc(C(F)(F)F)cn2)o1 | -1.5% (inactive)
75 | Cn1c(=O)c(=O)n(C)c2cc(S(=O)(=O)NCCN3CCN(c4ccccc4F)CC3)ccc21 | 3.58% (inactive)
76 | COc1cccc(-n2c(=S)[nH]c3c(oc4ccccc43)c2=O)c1 | 5.9% (inactive)
77 | Cc1cccc(/C(N)=N/OC(=O)c2ccccc2Cl)c1 | 11.3% (active)
78 | CCOC(=O)c1cc(NC(=O)c2cccnc2)cc(C(=O)OCC)c1 | -1.21% (inactive)
79 | COc1cc2[nH]c(=S)n(Cc3ccc(C)o3)c(=O)c2cc1OC | 3.12% (inactive)
80 | NC(=O)Cc1ccc2c(c1)[nH]c1ccccc12 | 0.52% (inactive)
81 | O=C1/C(=C/c2cccs2)SC(=S)N1C1CCS(=O)(=O)C1 (stereo unspecified) | 2.22% (inactive)
82 | O=c1ccnc(Nc2ccc(Cl)cc2)[nH]1 | 1.16% (inactive)
83 | O=C(NC(=O)c1ccccc1N1CCCCC1)Nc1ccc(Br)cc1 | -1.56% (inactive)
84 | O=C(COC(=O)c1ccc(NS(=O)(=O)c2cccs2)cc1O)Nc1ccc(F)cc1 | -0.64% (inactive)
85 | COc1ccccc1-n1cn[nH]c1=S | -1.47% (inactive)
86 | O=C(NNc1ccccc1Cl)C(O)(c1cccc(C(F)(F)F)c1)c1cccc(C(F)(F)F)c1 | 16.5% (active)
87 | O=C(COC(=O)c1ccc(F)cc1F)Nc1ncccn1 | 0.53% (inactive)
88 | Cc1ccc(C(=O)NCC(=O)OCC(=O)Nc2cccc(S(=O)(=O)N3CCCC3)c2)cc1C | 0.09% (inactive)
89 | CC(=O)c1cccc(CN2CCC(CO)(Cc3ccccc3)CC2)c1 | -2.2% (inactive)
90 | Cc1ccc(C(=O)Nc2nc(N)n(-c3ccccc3)n2)cc1 | -0.93% (inactive)
91 | Cc1[nH]c2ccccc2c1SCC(=O)Nc1nccs1 | -4.02% (inactive)
92 | C/C=C/c1ccc(OCC(O)CN2CCCCCCC2)c(OC)c1 (stereo unspecified) | -0.18% (inactive)
93 | C/C(=N/NC(=O)CN1CCN(S(=O)(=O)c2ccc(Br)cc2)CC1)c1ccncc1 | 0.47% (inactive)
94 | CCCC(=O)N(CCc1ccccc1)Cc1nc2ccccc2c(=O)[nH]1 | -2.77% (inactive)
95 | CN(C)S(=O)(=O)N1CCN(c2ccc([N+](=O)[O-])cc2)CC1 | 6.3% (inactive)
96 | O=C(N/N=C/c1ccc(OCC2COCCO2)cc1)c1ccc(Br)cc1 (stereo unspecified) | 10.9% (active)
